A selection: hits, their analogues and other compounds. The true share with any hit is near 3%.
TR SRC2 fluor cs = Total Fluorescence Counterscreen for Inhibitors of the Interaction of Thyroid Hormone Receptor and Steroid Receptor Coregulator 2. TRb/SRC2 Texas Red total fluorescence interference. Potency, µM (doses to about 106 µM), for inactives: at the highest dose fluorescence change, negative = quenching. 280,000 compounds, 0.29% hits; active = well fitted curve in either direction with a large enough effect; inconclusive = small, poorly fitted or top-dose-only effect
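Flags fluorescent or light-absorbing compounds by total fluorescence, S + 2P, at 555 nm excitation and 632 nm emission. Mixture: 20 nM Texas Red SRC2 peptide, 0.6 uM human TRb LBD, 1 uM T3, 5% DMSO; compound exposure 5 h at ambient temperature.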
Tau fluor counter = Counterscreen qHTS for Inhibitors of Tau Fibril Formation, Fluorescence Polarization; Potency, µM (top dose mostly 57.7 µM), for the others: at the top dose activity change, negative = decrease; tau K18 P301L Alexa594 fluorescence, heparin fibrillization; 280,000 compounds, 0.93% hits; note: nearly all actives have a fitted effect of over 55% in size
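Human tau K18 P301L (15 uM unlabeled, 0.24 uM Alexa 594-labeled) in 100 mM sodium acetate pH 7 with 20 uM heparin, 6 hr at 37 C. ThT 30 uM added, 1 hr ambient; Alexa 594 FP and total fluorescence read at 555/632 nm.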
TRb-SRC2 inh = qHTS for Inhibitors of the Interaction of Thyroid Hormone Receptor and Steroid Receptor Coregulator 2; TRbeta-SRC2 peptide binding, fluorescence polarization; receptor liganded with 1 µM T3; Potency, µM (doses to about 106 µM), inactives show at the highest dose activity change, negative = inhibition, actives largely listed as inhibitors; 280,000 compounds, 0.065% hits;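 note: plate controls were bound peptide for no effect and peptide without receptor for full effect; nearly all actives have a fitted effect of over 50% in size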
Target sequence (P10828 whole entry, looked up): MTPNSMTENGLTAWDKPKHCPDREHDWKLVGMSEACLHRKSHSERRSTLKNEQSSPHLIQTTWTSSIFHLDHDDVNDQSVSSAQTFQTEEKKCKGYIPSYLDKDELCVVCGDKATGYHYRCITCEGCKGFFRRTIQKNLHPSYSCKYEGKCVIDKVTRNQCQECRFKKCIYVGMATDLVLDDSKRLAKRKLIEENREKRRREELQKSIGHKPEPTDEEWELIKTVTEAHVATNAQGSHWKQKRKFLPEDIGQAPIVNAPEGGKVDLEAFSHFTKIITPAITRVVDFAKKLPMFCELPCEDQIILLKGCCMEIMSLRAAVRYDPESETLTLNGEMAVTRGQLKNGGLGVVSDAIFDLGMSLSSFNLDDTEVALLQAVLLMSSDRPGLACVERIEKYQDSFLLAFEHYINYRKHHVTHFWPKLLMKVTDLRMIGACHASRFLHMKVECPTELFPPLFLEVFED
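Read-out is fluorescence polarization (555 nm excitation, 632 nm emission) of a Texas Red SRC2 coactivator peptide; loss of signal reflects blocked binding to human TRb ligand-binding domain in the presence of 1 uM T3.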
Tau ThT inhib = qHTS for Inhibitors of Tau Fibril Formation, Thioflavin T Binding | Microtubule-associated protein tau (Homo sapiens), P10636 | recombinant tau K18 P301L (four-repeat tau fragment), heparin-induced fibrillization, ThT fluorescence | Potency, µM (series often up to 57.4 µM), for the others: at the top dose activity, negative = inhibition, most hits filed as inhibitors | 270,000 compounds, 2.1% hits | AID 1460, 2008; note: nearly all actives have a fitted effect of over 55% in size
Target sequence (P10636 561-689 P618L limits assumed): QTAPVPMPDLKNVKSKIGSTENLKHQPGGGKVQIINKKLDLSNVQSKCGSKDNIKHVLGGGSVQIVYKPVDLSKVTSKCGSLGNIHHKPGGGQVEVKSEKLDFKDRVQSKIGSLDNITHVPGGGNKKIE
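Aggregation was driven by heparin (20 uM final) acting on recombinant tau […] bearing P301L in 100 mM sodium acetate pH 7; fibrils were detected with Thioflavin T.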
Tau FP inhib = qHTS for Inhibitors of Tau Fibril Formation, Fluorescence Polarization. K18 P301L tau heparin fibrillization, Alexa594 FP, 6 h. Potency, µM (titrated, usually from 57.7 µM), inactives show top-dose activity, negative = inhibition, hits mostly inhibitors. 280,000 compounds, 0.39% hits. Microtubule-associated protein tau (Homo sapiens), P10636; note: nearly all actives have a fitted effect of over 55% in size
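Quantitative HTS format: compounds meet 15 uM recombinant K18 P301L tau and Alexa 594-tau tracer in 100 mM sodium acetate pH 7; 20 uM heparin triggers fibrillization at 37 C over 6 hr; FP gives the signal.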
* hit, by the source's call; ? = inconclusive; . = no result given; [ ] = remark or other dose. Unless noted, calls come from the whole dose curve; as a rule, active = well fitted curve in the direction sought with a large enough effect; inconclusive = small, poorly fitted or top-dose-only effect, or another doubt; inactive = no such curve, though single readings can be large; an effect the other way counts as inactive or inconclusive. Unless noted, % is set by controls: 0 for no effect and ±100 for the full control effect; potency is the fitted concentration of half-maximal effect.

SMILES	TR SRC2 fluor cs	Tau fluor counter	TRb-SRC2 inh	Tau ThT inhib	Tau FP inhib
O=C1C(Cl)=C(Nc2ccccc2O)C(=O)N1c1ccccc1	-3.1%	?	-1.6%	14.1µM*	?
Cc1nc(-c2ccccc2)sc1C(=O)NN	-3.5%	-8.9%	-3.1%	-10.8%	?
COc1ccc(-c2csc(NC3=NCCCCC3)n2)cc1	-3.0%	-26.7%	-0.9%	?	18.6%
Brc1ccc(C=Nc2ccc(Nc3ccccc3)cc2)s1	-1.9%	11.2µM*[quencher]	-1.9%	10µM*	?
CCCCS(=O)(=O)N1CCc2nc(-c3ccccc3)c3c(c2C1)CO[C@@H](C)C3	-20.8%[11.2 µM]	-1.4%[11.6 µM]	8.5%[11.2 µM]	3.7%[11.5 µM]	-1.6%[11.6 µM]
Fc1ccc(-c2cc(-c3cccs3)cc(-c3ccccc3)n2)cc1	1.0%	-26.1%	0.1%	-12.0%	?
CCS(=O)(=O)c1ncc(Cl)c(C(=O)Nc2c(C(=O)Nc3cccc(C)c3)oc3ccccc23)n1	4.6%	?	-1.3%	3.98µM*	-11.4%
Cc1ccc2c(CC(=O)NCc3ccccc3)coc2c1C	3.8%	-14.2%	-2.9%	-13.7%	0.8%
COc1ccc(/C=N\Nc2ccc([N+](=O)[O-])cc2)c(C(=O)O)c1OC	-2.8%	-18.0%	3.7%	12.6µM*	5.9%
COc1ccc(CCNC(=O)Cn2cc(S(=O)(=O)Cc3ccc(F)cc3)c3ccccc32)cc1OC	5.0%	-26.6%	1.3%	?	5.3%
CCOC(=O)N1CCN(c2cc(N)c([N+](=O)[O-])cc2F)CC1	1.4%	-16.5%	4.8%	4.47µM*	-3.8%
O=C1c2ccccc2C2=Nc3ccccc3SC(c3cccc(F)c3)C12 (stereo not given)	-2.9%	12.6µM*[quencher]	2.9%	12.6µM*	?
Oc1ccccc1/C=N/c1c(-c2ccco2)nc2ccccn12	5.5%	22.4µM*[quencher]	?	22.4µM*	?
CCCN(Cc1cccs1)C(=O)Nc1ccc(F)c(Cl)c1	0.9%	-4.1%	0.3%	-4.2%	-2.4%
CCN1CCC(N(Cc2ccc3c(c2)OCO3)C(=O)Nc2cc(Cl)ccc2C(=O)OC)CC1	4.4%	-2.4%	-2.5%	-8.4%	-0.7%
O=C(Nc1cccc(O)c1)c1cccc(S(=O)(=O)N2CCCC2)c1	-4.2%	-17.4%	5.3%	-13.1%	1.4%
C=CCN=c1scc(-c2ccco2)n1/N=C/c1ccc(O)c(O)c1O	-7.4%	7.94µM*[quencher]	8.6%	6.31µM*	?
O=[N+]([O-])c1ccc(N2CCCCC2)nc1N1CCCCC1	-1.0%	-22.2%	-2.2%	?	-0.2%
O=C(O)C(C(=O)/C=C/c1ccco1)=C1SCCS1	-10.4%	-15.7%	-6.9%	15.8µM*	?
Cc1ccc(NC(=O)CSc2nc3c(oc4ccccc43)c(=O)n2-c2ccc(F)cc2)c(C)c1	5.0%	4.5%	-9.6%	7.6%	-7.3%
Oc1cccc(NC(=S)N=Nc2c(O)[nH]c3ccc(Br)cc23)c1	-9.1%	11.2µM*[quencher]	1.7%	6.31µM*	-1.5%
S=C(NNc1ccc2ccccc2c1)NC1CCCCC1	-0.8%	?	1.0%	25.1µM*	?
COc1ccc(C(=O)O)c(O)c1OC	-0.3%	-19.3%	1.4%	-7.5%	?
COc1ccc(CCCn2ncc3c2nc(N)n2nc(-c4ccco4)nc32)cc1	-5.4%	-15.5%	-6.0%	-10.6%	-4.9%
CCc1ccc(NC(=O)CC2C(=O)NCCN2C(=O)c2ccccc2OC)cc1 (stereo not given)	8.91µM*[quencher]	-23.6%	-13.0%	-17.8%	-4.4%
SMILES	TR SRC2 fluor cs	Tau fluor counter	TRb-SRC2 inh	Tau ThT inhib	Tau FP inhib
Cc1ccc(N2NC(=O)/C(=C/c3ccc(-c4ccc(Cl)c(C(=O)O)c4)o3)C2=O)cc1	-0.4%	?	13.9%	?	-1.0%
CCOc1ccccc1N1C(=O)CC(Nc2ccc(N3CCOCC3)cc2)C1=O (stereo not given)	-4.2%	-4.8%	1.0%	3.0%	2.1%
CCOc1ccccc1NC(=O)COC(=O)Cc1ccc(-c2ccccc2)cc1	31.6µM*[quencher]	5.7%	?	4.9%	3.7%
COc1ccc(/C=N/c2c(-c3ccco3)nc3ccccn23)cc1OC	5.4%	22.4µM*[quencher]	-12.2%	22.4µM*	?
Oc1ccc(Br)cc1-c1nc2cnccn2c1NC1CCCC1	-4.6%	12.6µM*[quencher]	0.0%	?	?
CC(C)c1ccc(NC(=O)C2CCCN2S(=O)(=O)c2ccc3nc(-c4ccccc4)[nH]c3c2)cc1 (stereo not given)	-2.4%	11.2µM*[quencher]	6.4%	8.9%	14.1µM*
Cc1cccc(NC(=O)CSc2ncc3c(n2)-c2ccccc2N(Cc2ccc(F)cc2)S3(=O)=O)c1C	4.5%	-14.0%	-5.3%	7.8%	?
CC(C)(C)OC(=O)CNC(=O)c1[nH]cnc1C(=O)Nc1ccc(Cl)cc1	-2.3%	?	-3.1%	?	25.1µM*
COc1ccc(C)cc1NC(=O)CN(c1cc(C(F)(F)F)ccc1Cl)S(C)(=O)=O	-4.6%	?	15.6%	-7.8%	-7.5%
CCOC(=O)c1c(-c2ccccc2)csc1NC(=O)c1nc(S(=O)(=O)CC)ncc1Cl	12.3%	?	-6.6%	12.6µM*	?
N#C/C(=C/c1ccc(N2CCCCCC2)o1)c1cccc(F)c1	-0.9%	?	-19.5%	14.1µM*	?
Cc1ccc(-c2nc3scc(CCNC(=O)Cc4ccc(Cl)cc4)n3n2)cc1	0.6%	-21.7%	-9.2%	-3.9%	-3.7%
CC(=O)N1CCN(c2cc(N3CCc4ccccc4C3)c(F)cc2[N+](=O)[O-])CC1	-3.3%	-22.7%	-2.7%	15.8µM*	2.9%
CCc1ccccc1NC(=O)Cn1c(=O)c2cccn2c2ccc(F)cc21	?	3.2%	-5.8%	3.3%	-10.0%
Nc1ccc2c(c1)C(=O)C(=O)c1ccccc1-2	1.0%	-4.2%	2.1%	-2.4%	4.0%
CCCN(CCC)C(=O)Cn1c(=O)n(-c2ccc(CC)cc2)c(=O)c2c3c(sc21)CCC3	0.199µM*[quencher]	-9.9%	-5.9%	-14.2%	2.4%
CCOC(=O)c1cc(NC(=O)Nc2ccc(Br)cc2)c(C)nc1C	-1.2%	?	-3.3%	10.7%	17.8µM*
Oc1ccc(N=Nc2ccc3c(c2)OCCO3)c2cccnc12	-6.9%	?	-2.9%	2µM*	?
CCCn1c(-c2ccc(F)cc2)nc2c(NCC3CCN(C)CC3)nc(C)nc21	-1.4%	-9.9%	3.2%	-1.6%	-2.9%
COc1cc(OC)c(OC)cc1/C=N/NC(=O)c1cc(-c2cccn2C)n[nH]1	-9.3%	?	0.2%	12.6µM*	10.9%
BrC(=C\c1ccccc1)/C=N/Nc1nc2ccccc2[nH]1	-0.7%	?	5.4%	25.1µM*	-8.9%

Source: PubChem BioAssay (National Center for Advancing Translational Sciences (NCATS))
